The values below come from PubChem BioAssay (Tox21).

Values joined by “and” are separate entries in the source; they are usually repeats but may differ in a detail not shown here. Identical values can stand only once. Records with an inconclusive call do not appear. Where a structure was tested more than once in an assay, its records may differ in their call. Active and inactive are the calls of the source. Calls come from the whole dose curve; as a rule, active = well fitted curve in the direction sought with a large enough effect in the repeat runs; inconclusive = weak or mixed curves; inactive = no such curve, though single readings can be large; an effect the other way counts as inactive or inconclusive. Residues, ends and D or L forms follow the SMILES beside them.
% is set by controls: 0 for no effect and ±100 for the full control effect; potency is the fitted concentration of half-maximal effect.

Cytochrome P450 2C19 (Homo sapiens), sequence (P33261 whole entry, looked up): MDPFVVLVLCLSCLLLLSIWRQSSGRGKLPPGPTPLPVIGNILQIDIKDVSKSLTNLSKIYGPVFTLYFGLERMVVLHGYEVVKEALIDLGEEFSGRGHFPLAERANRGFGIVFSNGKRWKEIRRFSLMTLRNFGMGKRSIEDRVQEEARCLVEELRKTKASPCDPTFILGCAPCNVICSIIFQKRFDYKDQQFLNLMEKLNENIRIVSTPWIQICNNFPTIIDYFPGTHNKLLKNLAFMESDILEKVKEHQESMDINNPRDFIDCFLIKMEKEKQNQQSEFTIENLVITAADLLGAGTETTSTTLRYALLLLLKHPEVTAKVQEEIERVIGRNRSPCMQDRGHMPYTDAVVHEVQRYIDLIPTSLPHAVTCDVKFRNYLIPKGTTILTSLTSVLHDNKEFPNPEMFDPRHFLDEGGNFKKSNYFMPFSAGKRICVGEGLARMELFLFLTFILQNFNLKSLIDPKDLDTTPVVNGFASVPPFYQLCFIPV

One assay has as its target Nuclear receptor subfamily 1 group I member 2 (Homo sapiens) (UniProt O75469). In words: Human pregnane X receptor (PXR) activation by small molecules, qHTS assay (AID 1346985). Note: nearly all actives have a fitted effect of over 40% in size. As to conditions: DPX-2 HepG2 CYP3A4-luciferase, 24 h; series mostly up to 38.3 µM; activation: at the top concentration. The method, boiled down: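 DPX-2 cells (HepG2 co-transfected with a PXR response element and a CYP3A4-promoter luciferase construct) were seeded at 2,000 per well, rested 5 hr at 37C, then exposed to DMSO-dissolved compounds for 24 hr. Activation was read as luciferase luminescence.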
`NC(N)=O`: the “activation” value was 2.5% (inactive).
Turning to `O=C(c1ccccc1)C(O)c1ccccc1` (centres undefined), the “activation” value is 2.97% (inactive).
On to `CCCCOC(=O)CC(CC(=O)OCCCC)(OC(C)=O)C(=O)OCCCC`, for which the Potency was 25.1 µM (active).
In the case of `O=C(O)CCCCC(=O)O`, the “activation” value was -4.56% (inactive).
Still for that read-out and setting: the same measure for `CCCC(O)C(CC)CO` (centres undefined): -1.71% (inactive).
For `COC(=O)[C@H](Cc1ccccc1)NC(=O)[C@@H](N)CC(=O)O` (H-Asp-Phe-OMe), the Potency entry is “inactive”.
As to `CCOc1ccc(NC(=O)CC(C)O)cc1` (centres undefined), the “activation” value is 11.9% (inactive).
Same read-out and setting: the same measure for `O=c1ccc2ccccc2o1`: -2.98% (inactive); for `CC(O)C(=O)O` (centres undefined): 20.4% (inactive).
On the same count and under the same terms, the same measure for `CC(O)CN(CCN(CC(C)O)CC(C)O)CC(C)O` (centres undefined): -5.62% (inactive); for `C[C@]12C=CC(=O)C=C1CC[C@@H]1[C@@H]2[C@@H](O)C[C@@]2(C)[C@H]1CC[C@]2(O)C(=O)CO`: 20.6% (inactive).
Still for that read-out and setting: the same measure for `CC(C)(Oc1ccc(C2CC2(Cl)Cl)cc1)C(=O)O` (centres undefined): -2.63% (inactive).
On to `O=c1cc[nH]c(=S)[nH]1`, for which the “activation” value is 0.028% (inactive).
For the compound `c1ccc2[nH]ccc2c1`, the “activation” value is -4.51% (inactive).
Same read-out and setting: the same measure for `Cc1cc(=O)[nH]c(=S)[nH]1`: 4.63% (inactive).
On the same count and under the same terms, the figure for `O=C(O)CCC(=O)O` is 7.71% (inactive); for `CC(O)CO` (centres undefined) it is 4.55% (inactive).
Same read-out and setting: the same measure for `O=C1CN(/N=C/c2ccc([N+](=O)[O-])o2)C(=O)N1`: 0.895% (inactive); for `O=C(O)c1cc(N=Nc2ccc(S(=O)(=O)Nc3ccccn3)cc2)ccc1O`: 4.29% (inactive).
As for `Cc1cn([C@H]2C[C@H](N=[N+]=[N-])[C@@H](CO)O2)c(=O)[nH]c1=O`, the Potency entry is “inactive”.
Consider `CC1(C)[C@@H]2CC[C@@]1(C)C(=O)C2`, for which the “activation” value was -0.257% (inactive).
Still for that read-out and setting: the same measure for `Nc1ccc(C(=O)O)cc1`: 9.93% (inactive).
The same measure, in the same setting: the same measure for `CC(=O)OCC(COC(C)=O)OC(C)=O`: -2.09% (inactive).
Same read-out and setting: the same measure for `Cc1ccccc1C(OCCN(C)C)c1ccccc1` (centres undefined): 7.09% (inactive); for `C/C=C/c1ccc(OC)cc1`: 3.02% (inactive).
On to `CC(C)[C@@H]1CC[C@@H](C)C[C@H]1O`, for which the “activation” value was 2.85% (inactive).
On the same count and under the same terms, the same measure for `CCCC(CCC)C(=O)O`: -9.33% (inactive).
Same read-out and setting: the figure for `CCCCCCCCCCCCCCCC(=O)O` is -2.27% (inactive); for `CCCCC(CC)COC(=O)/C=C/c1ccc(OC)cc1` (centres undefined) it is 12.8% (inactive); for `NC(=O)c1ccccc1O` it is -10.8% (inactive).

In another assay the target is Cytochrome P450 2D6 (Homo sapiens) (UniProt P10635). Kind of assay: Cytochrome P450 Family 2 Subfamily D Member 6 (CYP2D6) small molecule antagonists: luciferase reporter qHTS assay (AID 1671196). Note: nearly all actives have a fitted effect of over 50% in size. The settings on record: P450-Glo CYP2D6 enzyme assay, luciferin luminescence, 1 h; series mostly up to 115 µM; activity change, negative = inhibition: at the top concentration. The method, boiled down: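 Inhibition of CYP2D6 was gauged by loss of luminescence, since light produced tracks the luciferin generated from a proluciferin substrate. A 10 min room-temperature preincubation preceded 1 h NADPH-supported turnover.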
Cytochrome P450 2D6 (Homo sapiens), sequence (P10635 whole entry, looked up): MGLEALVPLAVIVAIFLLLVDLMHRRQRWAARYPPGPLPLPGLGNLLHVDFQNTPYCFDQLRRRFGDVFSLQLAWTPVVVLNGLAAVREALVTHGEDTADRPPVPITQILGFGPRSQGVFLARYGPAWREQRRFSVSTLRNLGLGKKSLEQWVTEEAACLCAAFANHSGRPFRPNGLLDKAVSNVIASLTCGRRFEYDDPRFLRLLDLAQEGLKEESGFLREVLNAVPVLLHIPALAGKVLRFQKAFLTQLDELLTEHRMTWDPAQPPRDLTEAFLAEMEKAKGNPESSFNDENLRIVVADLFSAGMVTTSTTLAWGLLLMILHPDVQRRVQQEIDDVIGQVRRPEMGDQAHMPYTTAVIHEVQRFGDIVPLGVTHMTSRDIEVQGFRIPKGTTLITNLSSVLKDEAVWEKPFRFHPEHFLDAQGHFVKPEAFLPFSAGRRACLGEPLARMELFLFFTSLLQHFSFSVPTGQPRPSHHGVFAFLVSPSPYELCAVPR
A general note: A reporter such as luciferase makes a cellular process visible.
`NC(N)=O`: the Potency entry was “inactive”.
Still for that read-out and setting: the figure for `O=C(c1ccccc1)C(O)c1ccccc1` (centres undefined) is 39.6 µM (active) and inactive; for `CCCCOC(=O)CC(CC(=O)OCCCC)(OC(C)=O)C(=O)OCCCC` it is “inactive”; for `O=C(O)CCCCC(=O)O` it is “inactive”.
The same measure, in the same setting: the entry for `CCCC(O)C(CC)CO` (centres undefined) is “inactive”; for `COC(=O)[C@H](Cc1ccccc1)NC(=O)[C@@H](N)CC(=O)O` (H-Asp-Phe-OMe) it is “inactive”; for `CCOc1ccc(NC(=O)CC(C)O)cc1` (centres undefined) it is 32.1 µM (active) and inactive.
On the same count and under the same terms, the same measure for `O=c1ccc2ccccc2o1`: “inactive”.
Consider `CC(O)C(=O)O` (centres undefined), for which the Potency result was “inactive and 11 µM (active)”.
The same measure, in the same setting: the figure for `CC(O)CN(CCN(CC(C)O)CC(C)O)CC(C)O` (centres undefined) is 36.2 µM (active).
On the same count and under the same terms, the same measure for `C[C@]12C=CC(=O)C=C1CC[C@@H]1[C@@H]2[C@@H](O)C[C@@]2(C)[C@H]1CC[C@]2(O)C(=O)CO`: “inactive”; for `CC(C)(Oc1ccc(C2CC2(Cl)Cl)cc1)C(=O)O` (centres undefined): “inactive”.
As for `O=c1cc[nH]c(=S)[nH]1`, the “activity change, negative = inhibition” value is -10.4% (inactive).
Still for that read-out and setting: the same measure for `c1ccc2[nH]ccc2c1`: -3.61% [at 53 µM] (inactive).
For the compound `Cc1cc(=O)[nH]c(=S)[nH]1`, the Potency result was “inactive”.
The same measure, in the same setting: the entry for `O=C(O)CCC(=O)O` is “inactive”.
On the same count and under the same terms, the same measure for `CC(O)CO` (centres undefined): “inactive and 1.56 µM (active)”.
Turning to `O=C1CN(/N=C/c2ccc([N+](=O)[O-])o2)C(=O)N1`, the “activity change, negative = inhibition” value was -19.8% [at 53 µM] (inactive).
Same read-out and setting: the same measure for `O=C(O)c1cc(N=Nc2ccc(S(=O)(=O)Nc3ccccn3)cc2)ccc1O`: -15.1% (inactive).
Take `O=C(O)C(=O)O`: the Potency result is “inactive”.
As for `Cc1cn([C@H]2C[C@H](N=[N+]=[N-])[C@@H](CO)O2)c(=O)[nH]c1=O`, the Potency entry is “inactive”.
Still for that read-out and setting: the same measure for `CC1(C)[C@@H]2CC[C@@]1(C)C(=O)C2`: “inactive”.
Turning to `Nc1ccc(C(=O)O)cc1`, the Potency result was “inactive”.
Still for that read-out and setting: the entry for `CC(=O)OCC(COC(C)=O)OC(C)=O` is “inactive”; for `C/C=C/c1ccc(OC)cc1` it is “inactive”.
Still for that read-out and setting: the same measure for `CC(C)[C@@H]1CC[C@@H](C)C[C@H]1O`: “inactive”; for `CCCC(CCC)C(=O)O`: “inactive”; for `NNC(=O)c1ccncc1`: 40 µM (active) and inactive.
With `CCCCCCCCCCCCCCCC(=O)O`, the Potency entry is “inactive”.
Take `CCCCC(CC)COC(=O)/C=C/c1ccc(OC)cc1` (centres undefined): the Potency entry was “inactive”.
Same read-out and setting: the same measure for `NC(=O)c1ccccc1O`: “inactive”.

Another assay addresses Cytochrome P450 2C19 (Homo sapiens) (UniProt P33261). In words: Cytochrome P450 Family 2 Subfamily C Member 19 (CYP2C19) small molecule antagonists: luciferase reporter qHTS assay (AID 1671197). Note: nearly all actives have a fitted effect of over 65% in size. The settings on record: P450-Glo CYP2C19 enzyme, luciferin luminescence, 1 h; series mostly up to 115 µM; activity change, negative = inhibition: at the top concentration. Put shortly:
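P450-Glo CYP2C19 system: enzyme-substrate mix with compound 10 min at room temperature, then NADPH regeneration solution, 1 h at 37C. Proluciferin-to-luciferin conversion detected by luminescence after 20 min with detection reagent; ketoconazole as positive control.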
For `NC(N)=O`, the Potency entry was “inactive”.
The same measure, in the same setting: the same measure for `O=C(c1ccccc1)C(O)c1ccccc1` (centres undefined): 17.7 µM (active) and 31.7 µM (active) and 8.71 µM (active); for `CCCCOC(=O)CC(CC(=O)OCCCC)(OC(C)=O)C(=O)OCCCC`: 2.19 µM (active) and 4.04 µM (active) and 3.56 µM (active).
Still for that read-out and setting: the same measure for `O=C(O)CCCCC(=O)O`: “inactive”; for `CCCC(O)C(CC)CO` (centres undefined): “inactive”; for `COC(=O)[C@H](Cc1ccccc1)NC(=O)[C@@H](N)CC(=O)O` (H-Asp-Phe-OMe): “inactive”.
Still for that read-out and setting: the same measure for `CCOc1ccc(NC(=O)CC(C)O)cc1` (centres undefined): “inactive”; for `O=c1ccc2ccccc2o1`: “inactive”; for `CC(O)C(=O)O` (centres undefined): “inactive and 81.1 µM (active)”.
Regarding `CC(O)CN(CCN(CC(C)O)CC(C)O)CC(C)O` (centres undefined), the Potency result is “inactive”.
On the same count and under the same terms, the same measure for `C[C@]12C=CC(=O)C=C1CC[C@@H]1[C@@H]2[C@@H](O)C[C@@]2(C)[C@H]1CC[C@]2(O)C(=O)CO`: 78.6 µM (active) and inactive; for `CC(C)(Oc1ccc(C2CC2(Cl)Cl)cc1)C(=O)O` (centres undefined): “inactive”; for `O=c1cc[nH]c(=S)[nH]1`: 28.5 µM (active) and inactive.
As to `c1ccc2[nH]ccc2c1`, the Potency is 49.4 µM (active) and inactive.
Turning to `Cc1cc(=O)[nH]c(=S)[nH]1`, the Potency result is “inactive”.
The same measure, in the same setting: the entry for `O=C(O)CCC(=O)O` is “inactive”; for `CC(O)CO` (centres undefined) it is “inactive”.
Regarding `O=C1CN(/N=C/c2ccc([N+](=O)[O-])o2)C(=O)N1`, the Potency was 79.4 µM (active) and inactive.
As for `O=C(O)c1cc(N=Nc2ccc(S(=O)(=O)Nc3ccccn3)cc2)ccc1O`, the Potency is 56.6 µM (active) and inactive.
Regarding `O=C(O)C(=O)O`, the Potency is 81 µM (active) and the activity change, negative = inhibition is -11.9% [at 10.5 µM] (inactive).
`Cc1cn([C@H]2C[C@H](N=[N+]=[N-])[C@@H](CO)O2)c(=O)[nH]c1=O`: the Potency was 41.1 µM (active) and 39.9 µM (active) and inactive.
Still for that read-out and setting: the entry for `CC1(C)[C@@H]2CC[C@@]1(C)C(=O)C2` is “inactive”; for `Nc1ccc(C(=O)O)cc1` it is “inactive”.
Still for that read-out and setting: the same measure for `CC(=O)OCC(COC(C)=O)OC(C)=O`: “inactive”; for `Cc1ccccc1C(OCCN(C)C)c1ccccc1` (centres undefined): “inactive”.
Consider `C/C=C/c1ccc(OC)cc1`, for which the Potency entry was “inactive and 21.9 µM (active)”.
Still for that read-out and setting: the same measure for `CC(C)[C@@H]1CC[C@@H](C)C[C@H]1O`: “inactive”; for `CCCC(CCC)C(=O)O`: “inactive”.
On the same count and under the same terms, the figure for `NNC(=O)c1ccncc1` is 15.9 µM (active) and 2.97 µM (active) and 17.4 µM (active); for `CCCCCCCCCCCCCCCC(=O)O` it is 80.5 µM (active) and inactive; for `CCCCC(CC)COC(=O)/C=C/c1ccc(OC)cc1` (centres undefined) it is 39.8 µM (active) and 25.2 µM (active) and 24.5 µM (active).
Take `NC(=O)c1ccccc1O`: the Potency entry is “inactive”.
